# The whole screen tested about 2,300 compounds, of which about 1,400 (61%) were called active. Another 7% or so got no clear call; they are omitted. How the calls were made is not given here. So high a share suggests a set chosen from earlier hits. The list is a sample of the results. Measured potencies and affinities stand elsewhere.
# Biological target: FAD-linked sulfhydryl oxidase ALR (Homo sapiens) (UniProt P55789)
# Test: inhibitors of human ALR sulfhydryl oxidase, dose response, biochemical, H2O2 detection, luminescence, cherry-pick (AID 493248)
# Settings: purified ALR, DTT oxidation, H2O2 HRP-luminol luminescence; at 10 µM (top of the series)
# FAD-linked sulfhydryl oxidase ALR (Homo sapiens), sequence (P55789 whole entry, looked up): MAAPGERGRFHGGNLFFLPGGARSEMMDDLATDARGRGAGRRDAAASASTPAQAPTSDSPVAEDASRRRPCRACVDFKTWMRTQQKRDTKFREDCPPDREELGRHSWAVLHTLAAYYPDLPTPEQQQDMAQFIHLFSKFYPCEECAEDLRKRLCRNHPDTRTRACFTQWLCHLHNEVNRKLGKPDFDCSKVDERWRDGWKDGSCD
row,SMILES,"activity change, negative = inhibition [%]"
1,CC1CCc2c(sc(NC(=O)c3ccccc3C(=O)O)c2C#N)C1 (configuration not stated),-85.9
2,CCCCNc1cc(NC(C)=O)cc2cc(OC)c(OC)cc12,-66.6
3,COc1cccc(NC(=O)c2cc(OC)c(OC)c(OC)c2Br)c1,4.6
4,O=S(=O)(Nc1ncnc2sc3c(c12)CCC3)c1cc(F)ccc1F,5.9
5,CCC1(C)OC(=O)NN(c2ccc(C)cc2)C1(C)O (configuration not stated),-35.5
6,Cc1ccc(O)c(-c2cc(C(=O)NCc3ccncc3)[nH]n2)c1,-50.3
7,COc1ccc(-c2cc(C(=O)NN)[nH]n2)cc1OC,-15.4
8,O=C(Nc1ccccc1F)c1ccc(Cn2cc(Cl)cn2)cc1,-100
9,Cn1nnc2c[n+](CC(=O)c3ccc(Cl)cc3)cc(Br)c21,-31
10,Cc1cc(-c2n[nH]c(=S)n2-c2ccc(C)c(C)c2)no1,-43
11,COc1ccc(-c2n[nH]c(=S)n2-c2ccc(C)cc2)cc1OC,3.4
12,Cc1ccc(-n2c([C@@H]3C[C@H]3c3ccccc3)n[nH]c2=S)cc1,-34.6
13,Cc1cccc(-n2c(-c3ccncc3)n[nH]c2=S)c1,-2.76
14,O=C(Cn1cc(C(F)(F)F)ccc1=O)N/N=C/c1ccc(O)cc1,174
15,COc1cc(/C=N/Nc2ccc(C(F)(F)F)cn2)ccc1O,-15
16,COC(=O)Cc1c(C)c2ccc(OC(=O)c3ccccc3)cc2oc1=O,31.5
17,CCCN(Cc1ccc(N(CC)CC)cc1)CC1CC1,-0.019
18,CN(CC(=O)NC1CCCCC1)S(=O)(=O)c1cccc2cccnc12,5.38
19,O=C(Cc1ccccc1)Nc1ccc(C(=O)Nc2ccccc2C(=O)O)cc1,5.48
20,O=C(O)c1cccc(NC(=O)c2cccc(S(=O)(=O)Nc3cccc([N+](=O)[O-])c3)c2)c1,-2.25
21,O=S(=O)(NCCCN1CCN(c2ccccc2F)CC1)c1cccc2cccnc12,20.3
22,CNCc1ccccc1Sc1ccc(O)c(O)c1,-78.5
23,CC(C)NC(=O)c1ccc(CSCc2ccccc2Cl)o1,-4.45
24,CC(=O)c1c(C)oc(C)c1CSCc1ccc(C(=O)O)o1,16.7

row,SMILES,"activity change, negative = inhibition [%]"
1,Cc1cc(-c2ccccc2)nc2cc(C(=O)NCc3ccco3)nn12,-17.4
2,CS(=O)(=O)c1nsc2nc(=O)c(/C=C3\C=Nc4ccccc43)c(N)n12,-69.9
3,CCCc1nn2c(N)c(/C=C3\C=Nc4ccccc43)c(=O)nc2s1,-38
4,CCC(=O)Nc1ccc(C(=O)NCCCn2ccnc2)cc1,87.5
5,CCCC(=O)NC(c1ccc(N(C)C)cc1)c1ccc2cccnc2c1O (configuration not stated),268
6,CC1=Nc2cccc3cccc(c23)N1C,-10.4
7,Cc1nc(-c2cccc(N)c2)cs1,-3.17
8,O=S(=O)(c1ccc(Cl)nc1)N1CCC(Cc2ccccc2)CC1,-5.04
9,Cc1nc([N+](=O)[O-])c(Br)n1CC(=O)c1ccc(Cl)cc1,-18.7
10,CO/N=C/NC(=O)c1ccc([N+](=O)[O-])c(CS(=O)(=O)c2ccc(Cl)cc2)c1,7.26
11,Cc1nn(C(C)C(=O)N/N=C/c2ccc(N(C)C)cc2)c(C)c1[N+](=O)[O-] (configuration not stated),-45.7
12,COc1cccc(Oc2cn[nH]c2-c2ccc(O)cc2O)c1,-53.3
13,COc1ccccc1-c1c(-c2ccc(O)cc2O)n[nH]c1C(F)(F)F,267
14,Cc1cc(/C=C2\C(=N)N3N=CSC3=NC2=O)c(C)n1Cc1ccccc1,-36.4
15,Cn1nnnc1SCc1csc(Nc2ccccc2)n1,-51.7
16,CCN1C(=O)/C(=C/N(C)C)c2ccccc21,14.1
17,Cc1ccc(-c2sc(-c3cccnc3)nc2CC(=O)O)cc1,-3.54
18,CCCCC(=O)Nc1ccnc(-c2cccnc2)n1,34
19,Cc1ccc(-c2nc(-c3ccc(Cl)cc3)sc2CC(=O)O)c(C)c1,-95.8
20,O=C(Cc1cccs1)N/N=C\c1ccc(O)cc1,-96.8
21,CN(C)c1cccc2c(/C=N/O)ccc(N(C)C)c12,3.9
22,Cc1ccc(C(=O)Nc2cccc([N+](=O)[O-])c2)cc1S(=O)(=O)Nc1ccc(C(=O)O)cc1,-15
23,COc1cccc2sc(Nc3nnc(-c4ccccc4Cl)o3)nc12,-55.9
24,Cc1noc(C(=O)N2CCN(c3ccccc3)CC2)c1Cl,-27.4

row,SMILES,"activity change, negative = inhibition [%]"
1,Cc1onc(C(=O)N2CCN(c3ccccc3)CC2)c1[N+](=O)[O-],-51.4
2,c1ccc2c(c1)CC(N1CCCCC1)c1ccccc1N2 (configuration not stated),-14.9
3,C=CCNC(=O)c1ccccc1S(=O)c1ccccc1C#N (configuration not stated),-6.74
4,Nc1nc(CN2CCN(C(=O)c3ccco3)CC2)nc(Nc2cccc(Cl)c2)n1,-24.8
5,CN1CCN(S(=O)(=O)c2ccc(N)cc2)CC1,-29.3
6,Brc1ccc(-c2ncc3ccccn23)cc1,-33.1
7,Cc1nn(C)c(Sc2ccccc2N)c1[N+](=O)[O-],-39.9
8,O=[N+]([O-])c1ccc2c(c1)CNc1ccccc1O2,-57.2
9,O=C(O)c1ccccc1CSC1=NCCS1,-98.5
10,CC(=O)Nc1ccc(SC[C@H](CC(C)C)N2CCN(CC(C)C)CCC2=O)cc1,0.961
11,O=C(O)c1ccc(-n2c(/C=C/c3cccc([N+](=O)[O-])c3)nc3ccccc3c2=O)cc1,-30.3
12,CC1CCN(CCCNC(=O)c2ccc(CSCc3cccc(Cl)c3)o2)CC1,26.9
13,O=C(c1ccc(CS(=O)(=O)c2ccc(Br)cc2)o1)N1CCCC1,43.5
14,O=C(c1ccc(CS(=O)Cc2ccccc2Cl)o1)N1CCN(c2cccc(Cl)c2)CC1 (configuration not stated),45.7
15,COc1cccc(N2CCN(C(=O)c3cc(C)oc3C)CC2)c1,-48.7
16,COc1ccc(-c2coc3cc(O)ccc3c2=O)cc1O,-45.2
17,COC(=O)c1c(-c2ccc(C)cc2)csc1N,-4.41
18,Cc1oc(-c2ccccc2)cc1C(=O)Nc1cccc(C(=O)O)c1,-45.5
19,Cc1cccc(C(=O)Nc2ccc(O)cc2)c1,-86.3
20,COc1ccccc1C(=O)Nc1nc2nc(-c3ccccc3)cc(=O)n2[nH]1,-46.5
21,Cc1cc(C)nc(NS(=O)(=O)c2ccc(NC(=O)Cc3ccccc3F)cc2)n1,-98.5
22,c1ccc(CCCN2CCN(c3ccccc3)CC2)cc1,-9.66
23,COC(=O)c1ccc(NC(=O)CN2CCN(c3ccccc3)CC2)cc1,-30.3
24,Cc1nc2nc(C)c(CCC(=O)N3CCN(c4ccccc4)CC3)c(C)n2n1,-54.1

row,SMILES,"activity change, negative = inhibition [%]"
1,O=C(CCCC1=NS(=O)(=O)c2ccccc2N1)N1CCN(c2ccc(Cl)cc2)CC1,-50.1
2,Cc1nn(-c2ccccc2)c2nc(-c3ccco3)cc(C(=O)O)c12,-53.4
3,COC(=O)c1ccc(CSc2ncnc3c2nnn3-c2ccc(F)cc2)o1,-6.9
4,COC(=O)c1ccc(CSc2nc3ccc(Cl)cc3[nH]2)o1,-47.5
5,O=C1c2cc(O)c(O)cc2S(=O)(=O)C1c1ccccc1 (configuration not stated),-13
6,COc1ccc(-n2cnnc2SCc2cnc(-c3ccccc3)s2)cc1,-99.2
7,Cc1nc2ccc(NC(=O)c3ccco3)cc2nc1C,-98.9
8,Oc1ccc(C2C[C@H]3CC[C@@H]2C3)cc1O (some centres not stated),0.253
9,O=C(O)CCCN1C(=O)/C(=C\C(Cl)=C\c2ccccc2)SC1=S,-28.9
10,CN(C)c1ccc(N2CC(C)(C)C2=O)cc1,9.24
11,Cc1cccn2cc(-c3cccc(S(=O)(=O)N4CCCCC4)c3)nc12,-98.3
12,Cc1cc(C)c2ccc(N)nc2c1O,-14.6
13,COc1cc(C)nc(Oc2ccc(/C=N/O)cc2)n1,-95.2
14,CCN1CCN(C(=O)Nc2ccc(Cc3ccc(NC(=O)N4CCN(CC)CC4)cc3)cc2)CC1,-18.9
15,COCc1nnc(NC(=O)c2ccc(S(=O)(=O)N3CCCc4ccccc43)cc2)o1,-34.2
16,CCCC(O)(c1ccc(OC)cc1)C(CN(C)C)c1ccccc1 (configuration not stated),4.55
17,Nc1ccccc1Nc1c(F)c(F)nc(F)c1Cl,-37.7
18,Cc1ccc[n+](-c2nc([O-])sc2/C=N/Nc2ccc([N+](=O)[O-])cc2)c1,-43.9
19,O=C(NCc1ccco1)C1CC(=O)N(c2ccc(O)cc2)C1 (configuration not stated),-85.4
20,O=C(CNC(=O)c1ccco1)Nc1ccc(N2CCCCCC2)cc1,-0.183
21,O=C(CN1CCN(c2ccc(O)cc2)CC1)Nc1cc(S(=O)(=O)N2CCCC2)ccc1Cl,-40.9
22,COc1cc(/C=C/c2sc3ccccc3[n+]2CCCS(=O)(=O)[O-])ccc1O,-105
23,Nc1nc(-c2ccc3c(c2)CCCC3)cs1,-97
24,COc1ccc2c(c1)c1ncn(CCc3ccccc3)c(=O)c1n2C,-0.427

row,SMILES,"activity change, negative = inhibition [%]"
1,O=c1[nH]c(=S)[nH]c2sccc12,-34.4
2,Cc1ccc(CNC(=O)c2ccc(CS(=O)Cc3ccccc3Cl)o2)cc1 (configuration not stated),-1.87
3,O=c1oc2c3c4c(cc2s1)CCCN4CCC3,-13.7
4,Cc1ccc(N2CCN(S(=O)(=O)c3ccc4c(c3)NC(=O)C(C)C(=O)N4)CC2C)cc1 (configuration not stated),-30.2
5,Cc1cccc(N2CCN(C(=O)Cn3sc4nc(C)cc(C)c4c3=O)CC2C)c1 (configuration not stated),-57.4
6,CC(C)n1cc(C(=O)N2CCCC(N3CCN(c4cccc(Cl)c4)CC3)C2)cn1 (configuration not stated),-43.2
7,O=c1oc2ccccc2cc1-c1ccc(O)cc1O,371
8,Cn1cc(Cl)c(-c2n[nH]c(=S)n2-c2ccc(F)cc2)n1,18.2
9,Cc1c(Cl)c(-c2n[nH]c(=S)n2CC(C)C)nn1C,-54.1
10,CC(C)(C)c1ccc(Oc2ccc(N)cn2)cc1,49.2
11,CC(C)(C)c1ccc(C(=O)Oc2ccccc2CCC(=O)O)cc1,-56
12,CN(C)c1ccc(C(=O)N2CCCC2)cc1,-10.3
13,CC1CCN(C(=S)c2ccc(O)cc2)CC1,-30
14,C=CCn1c(-c2sccc2C)n[nH]c1=S,0.591
15,S=c1[nH]nc(-c2ccco2)n1/N=C/C=C/c1ccccc1,-45.1
16,COc1ccc(-c2n[nH]c(=S)n2Cc2ccco2)cc1,-32.4
17,CC1CCCCC1n1c(-c2cccnc2)n[nH]c1=S (configuration not stated),-2.8
18,N#Cc1ccccc1S(=O)(=O)N1CCN(C(=O)Cc2coc3cc(O)ccc23)CC1,-102
19,CCN(C=NC1=NN(c2cccc(C(F)(F)F)c2)CC1)CC,4.04
20,CCc1ccc(OC)c(-c2csc(N)n2)c1,3.63
21,COC(=O)c1[nH]c2cc(OC)ccc2c1N=CN(C)C,-64.5
